Assay [1] deals with CRL-7250. In words: Cytotoxic Profiling of Annotated Libraries Using Quantitative High-Throughput Screening (AID 1296008). As to conditions: Five cell lines viability, CellTiter-Glo ATP luminescence, 48-72 h; max response: hits give low values. The method in brief:
(§1)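 Cytotoxicity was measured as CellTiter-Glo ATP luminescence, read after 10 min at room temperature. Compound treatment of the cells lasted 48 or 72 hr at 37 degrees Celsius in a qHTS format.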
Background: ATP-based viability assays read luminescence as a measure of living cells.

Assay [2] deals with HaCat. The assay is described as above. As to conditions: Five cell lines viability, CellTiter-Glo ATP luminescence, 48-72 h; max response: hits give low values. The method in brief:
as §1

In assay [3] the test system is NIH3T3. The assay is described as above. The following applies: Five cell lines viability, CellTiter-Glo ATP luminescence, 48-72 h; max response: hits give low values. The method in brief: as §1
Assay [4] deals with MCC-13. In words: qHTS assay to identify novel small-molecules to repurpose for Merkel cell carcinoma treatment (AID 1296009). As to conditions: MCC and control cell lines, CellTiter-Glo viability, 72 h; series mostly up to 46 µM. In a few lines:
(§2)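 72 hr, 37 degree celsius; NPC 8-pt / MIPE 11-pt dose response; compound pinned in DMSO; CellTiter-Glo, 10 min RT, luminescence; normalized to no-cell and DMSO controls.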
On the technique in general: qHTS replaces the single test concentration by a dilution series.

Assay [5] has as its system MCC-26. The description is as above. The following applies: MCC and control cell lines, CellTiter-Glo viability, 72 h; series mostly up to 46 µM. In a few lines: as §2
The test system of assay [6] is MKL-1. The description is as above. The following applies: MCC and control cell lines, CellTiter-Glo viability, 72 h; series mostly up to 46 µM. The method in brief: as §2
For assay [7], the system named is KB-3-1. In words: Cytotoxic Profiling of Annotated Libraries Using Quantitative High-Throughput Screening (AID 1296008). As to conditions: Five cell lines viability, CellTiter-Glo ATP luminescence, 48-72 h; max response: hits give low values. In a few lines:
as §1

Assay [8] concerns HACAT. Put plainly: qHTS assay to identify novel small-molecules to repurpose for Merkel cell carcinoma treatment (AID 1296009). As to conditions: MCC and control cell lines, CellTiter-Glo viability, 72 h; at 44.8 µM (top of the series) unless noted. In a few lines: as §2
Assay [9] deals with HEK293. In words: Cytotoxic Profiling of Annotated Libraries Using Quantitative High-Throughput Screening (AID 1296008). The following applies: Five cell lines viability, CellTiter-Glo ATP luminescence, 48-72 h; max response: hits give low values. The method in brief:
as §1

Molecules are shown by their SMILES. Inconclusive results are not listed. Unmarked numbers belong to inactive results. The source made the active and inactive calls. Calls come from the whole dose curve; as a rule, active = well fitted inhibition curve with a large enough effect; inconclusive = small, poorly fitted or top-dose-only effect; inactive = flat fitted curve, though single readings scatter.
% is set by controls: 0 for no effect and ±100 for the full control effect; potency is the fitted concentration of half-maximal effect.
Note: nearly all actives have a fitted effect of over 60% in size.

On to `CN=C(NC#N)NCCSCc1csc(N=C(N)N)n1`, for which the max response in assay [1] is 1.65%; in assay [2], 3.38%; in assay [3], 4.93%. The Potency result in [4], in assay [5] and in assay [6] was “inactive” in each case.
Consider `Cc1c(C)n(CCN(C)C)c2ccc(C(=O)OCCN(C)C)cc12`, for which the result in assay [2] and in [8] was inactive. The max response in assay [7] is 2.08%. In addition, in assay [3], the Potency is 7.5 µM (active). Also, the Potency entry in assay [4], in assay [5] and in [6] was “inactive” each time.
Take `COc1c(C)c2c(c(O)c1C/C=C(\C)CCC(=O)O)C(=O)OC2`: the Potency is 0.944 µM (active) in assay [9] and 1.68 µM (active) in [3]. Further, the max response in assay [7] is -17.8%.
On to `O=C(CCN1CCC(c2ccccc2)C1)c1ccc2c(c1)OCCO2` (centres undefined), for which the call in assay [2] and in [8] was inactive. The max response in assay [7] is -5.38%. For the same molecule, the Potency entry in assay [5] is “inactive”. Further, the Potency in assay [6] is 2.66 µM (active).
On to `NC(=O)C(=O)N/N=C/c1ccc([N+](=O)[O-])o1`, for which the call in assay [2] and in assay [8] was inactive. Besides, in assay [7], the max response is 30.2%. Moreover, the Potency result in assay [4] and in assay [5] was “inactive” each time. In addition, the Potency in assay [6] is 26.6 µM (active).
`CCCCOc1ccc(C(=O)CCN2CCCCC2)cc1`: the molecule was classed as inactive in assay [2] and in assay [8]. In addition, the values for the max response in assay [7] and in [3] were 0.445% and -2.83%, respectively. Also, the Potency entry in [4] and in assay [5] was “inactive” throughout. In addition, the Potency in assay [6] was 9.44 µM (active).
Turning to `COc1cccc(CCc2ccccc2OCC(CN(C)C)OC(=O)CCC(=O)O)c1` (centres undefined), the max response was 3.68% in assay [1], -2.49% in [7] and -1.97% in assay [3]. Also, the Potency result in assay [4], in assay [5] and in [6] was “inactive” throughout.
As for `COc1cc(-c2ccc(=O)[nH]n2)ccc1OC(F)F`, in assay [1], the Potency is 1.19 µM (active). Besides, the max response in assay [3] was -9.32%. Moreover, the Potency entry in assay [4], in assay [5] and in assay [6] was “inactive” in each case.
Regarding `CCCOC(C(=O)OC1CCN(C)CC1)(c1ccccc1)c1ccccc1`, the max response in assay [1] is -3.11%; in assay [2], -26.2%; in assay [3], 4.34%. Besides, the Potency entry in assay [4], in [5] and in assay [6] was “inactive” each time.
`CN1CCN(CCCN2c3ccccc3Sc3ccc(S(=O)(=O)N(C)C)cc32)CC1`: the call in assay [2] and in assay [8] was inactive. For the same molecule, in assay [7], the max response was -2.22%. For the same molecule, the Potency entry in assay [4] and in assay [5] was “inactive” in each case.
Consider `CC(=O)Nc1c(I)cc(I)c(C(=O)O)c1I`, for which the max response is 4.29% in [2] and -17.1% in assay [7]. Besides, the outcome in assay [3] was inactive. In addition, the Potency entry in assay [4], in assay [5] and in assay [6] was “inactive” throughout.
Take `N[C@@H](Cc1cnc[nH]1)C(=O)O`: the max response in assay [7] was 2.19%.
The same measure, in the same setting: the figure for `CC(C)COC(=O)OCN1C(=O)CN(CCN2CC(=O)N(COC(=O)OCC(C)C)C(=O)C2)CC1=O` is 6.86%.
Consider `CCCCCCCCCCOCC(O)CN` (centres undefined), for which the max response in assay [7] was -10.6%. Further, the Potency entry in assay [5] is “inactive”.
Take `CCCCN1CCCC1C(=O)Nc1c(C)cc(C)cc1C` (centres undefined): the max response in assay [7] is -0.66%; in [3], -4.8%. The Potency entry in assay [4], in assay [5] and in assay [6] was “inactive” each time.
Regarding `CCC(NC(C)C)C(O)c1ccc(O)c(O)c1` (centres undefined), in assay [7], the max response was -9.53%.
In the case of `Cc1cccc(C)c1NC(=O)CN1CCN(CCCC(c2ccc(F)cc2)c2ccc(F)cc2)CC1`, the max response in assay [7] was -1.23%. Besides, the Potency entry in assay [4], in assay [5] and in [6] was “inactive” throughout.
With `CC(C)N=C(N)/N=C(\N)Nc1ccc(Cl)cc1`, the max response in [2] is 0.505%; in [7], -14.7%. The Potency result in assay [4], in assay [5] and in assay [6] was “inactive” throughout.
Consider `CCCCCCc1ccc(O)cc1O`, for which the values for the max response in [7] and in assay [3] were 0.129% and 4.72%, respectively. Also, the Potency result in [4], in assay [5] and in assay [6] was “inactive” throughout.
For `C[N+]1(CCCCC[N+]2(C)CCCC2)CCCC1`, the max response in assay [7] is 15%.
Same read-out and setting: in the case of `C1CCc2nnnn2CC1` it was 18.9%.
On to `Clc1ccc2c(c1)CCc1cccnc1C2=C1CCNCC1`, for which the max response in assay [2] is -1.5%; in assay [7], -7.06%. Moreover, the Potency result in assay [4] and in assay [5] was “inactive” in each case.
For the molecule `CCCC1O[C@@H]2C[C@H]3[C@@H]4CCC5=CC(=O)C=C[C@]5(C)[C@H]4[C@@H](O)C[C@]3(C)[C@]2(C(=O)CO)O1` (some centres undefined), the max response in assay [7] was 0.499%.
Same read-out and setting: in the case of `CC(C)C[C@H]1C(=O)N2CCC[C@H]2[C@]2(O)O[C@](NC(=O)[C@@H]3C=C4c5cccc6[nH]c(Br)c(c56)C[C@H]4N(C)C3)(C(C)C)C(=O)N12` it was 3.47%.
On to `O=C(Nc1ccc(Cl)c(Cl)c1)C1CC1`, for which the max response in assay [7] was -14.1%; in [3], -1.64%. Moreover, the Potency result in assay [4], in assay [5] and in assay [6] was “inactive” in each case.
